Reference: PubChem BioAssay AID1159580 (chemical genetic matrix, 2015)
Where “and” joins values, the source holds several entries; their conditions need not be identical. Equal entries are not always repeated. The whole screen tested about 5,500 compounds, of which about 2,000 (36%) were called active. About 18% were inconclusive and are not listed. Cut-off read from the data, not from the text of the source: active = normalized growth mostly below about 0.91 (no sharp cut-off); inconclusive = no clear call, values can overlap the other calls; inactive = mostly above about 0.92. Some of the results follow.

Assay: chemical genetic growth profiling, strain panel (AID 1159580);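 note: tested at 20 µM; growth read once vehicle control cultures reached saturation at 30 °C; 1 = growth at the plate median or of vehicle wells; lower values mean less growth of the strain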
Conditions: S. cerevisiae deletion strains, growth OD

Measured: normalized growth

CC(=O)Oc1cc(OC(C)=O)c2c(c1)O[C@H](c1ccc(OC(C)=O)c(OC(C)=O)c1)[C@@H](OC(C)=O)C2
inactive: locus YAL013W, strain DEP1, active compounds read low 1 | locus YAL021C, strain ccr4, active compounds read low 1 | locus YAL026C, strain drs2, active compounds read low 0.995 | locus YAL030W, strain snc1, active compounds read low 1 | locus YBL061C, strain skt5, active compounds read low 1 | locus YBR009C, strain hhf1, active compounds read low 1.02 | locus YBR021W, strain FUR4, active compounds read low 0.975 | locus YBR023C, strain chs3, active compounds read low 1 | locus YBR171W, strain sec66, active compounds read low 1 | locus YBR229C, strain ROT2, active compounds read low 0.992 | locus YBR231C, strain swc5, active compounds read low 0.99 | locus YBR279W, strain paf1, active compounds read low 1 | locus YCL011C, strain gbp2, active compounds read low 1 | locus YCL016C, strain dcc1, active compounds read low 1 | locus YCL029C, strain bik1, active compounds read low 0.965 | locus YCL061C, strain MRC1, active compounds read low 0.994 | locus YCL069W, strain vba3, active compounds read low 1 | locus YCR088W, strain abp1, active compounds read low 1 | locus YDL005C, strain med2, active compounds read low 1 | locus YDL035C, strain GPR1, active compounds read low 0.995 | locus YDL040C, strain nat1, active compounds read low 1 | locus YDL074C, strain BRE1, active compounds read low 0.99 | locus YDL101C, strain DUN1, active compounds read low 0.994 | locus YDL134C, strain PPH21, active compounds read low 1.04 | locus YDL185W, strain tfp1, active compounds read low 0.972 | locus YDL192W, strain arf1, active compounds read low 0.98 | locus YDR001C, strain nth1, active compounds read low 1 | locus YDR069C, strain doa4, active compounds read low 0.994 | locus YDR101C, strain arx1, active compounds read low 0.961 | locus YDR137W, strain rgp1, active compounds read low 1.02 | locus YDR159W, strain sac3, active compounds read low 0.999 | locus YDR162C, strain NBP2, active compounds read low 0.997 | locus YDR195W, strain ref2 0.966 | locus YDR297W, strain sur2, active compounds read low 1.01 | locus YDR318W, strain mcm21, active compounds read low 1.01 | locus YDR334W, strain swr1, active compounds read low 1 | locus YDR335W, strain msn5, active compounds read low 0.997 | locus YDR388W, active compounds read low 0.978 | locus YDR392W, strain spt3, active compounds read low 0.927 | locus YDR502C, strain sam2, active compounds read low 0.984 | locus YEL003W, strain gim4, active compounds read low 1 | locus YEL037C, strain rad23, active compounds read low 1 | locus YEL061C, strain CIN8 (second series), active compounds read low 0.998 | locus YEL061C, strain CIN8, active compounds read low 1 | locus YER015W, strain faa2, active compounds read low 0.995 | locus YER016W, strain bim1, active compounds read low 0.999 | locus YER110C, active compounds read low 0.97 | locus YER111C, strain swi4, active compounds read low 1 | locus YER155C, strain BEM2 (second series), active compounds read low 1 | locus YER155C, strain BEM2, active compounds read low 1 | locus YER167W, strain BCK2, active compounds read low 1 | locus YFR010W, strain ubp6, active compounds read low 1 | locus YGL078C, strain dbp3, active compounds read low 0.979 | locus YGL086W, strain mad1, active compounds read low 0.955 | locus YGL167C, strain pmr1, active compounds read low 1 | locus YGL173C, strain kem1, active compounds read low 1.01 | locus YGL227W, strain vid30, active compounds read low 0.993 | locus YGL240W, strain doc1, active compounds read low 1 | locus YGL248W, strain PDE1, active compounds read low 0.993 | locus YGL253W, strain hxk2, active compounds read low 0.997 | locus YGR078C, strain PAC10, active compounds read low 0.991 | locus YGR135W, strain pre9, active compounds read low 0.992 | locus YGR229C, strain SMI1, active compounds read low 0.992 | locus YGR252W, strain gcn5, active compounds read low 1.1 | locus YHR013C, strain ard1, active compounds read low 0.967 | locus YHR027C, strain rpn1, active compounds read low 1 | locus YHR030C, strain SLT2, active compounds read low 0.998 and 0.994 | locus YHR079C, strain IRE1 (second series), active compounds read low 0.98 | locus YHR079C, strain IRE1, active compounds read low 0.98 | locus YHR094C, strain hxt1, active compounds read low 0.985 | locus YHR129C, strain ARP1, active compounds read low 1 | locus YHR142W, strain chs7, active compounds read low 1.02 | locus YHR200W, strain rpn10, active compounds read low 0.982 | locus YIL066C, strain RNR3, active compounds read low 0.978 | locus YIL073C, strain SPO22, active compounds read low 1.01 | locus YIL125W, strain kgd1, active compounds read low 0.975 | locus YIR030C, strain dcg1, active compounds read low 0.982 | locus YJL092W, strain hpr5, active compounds read low 0.997 | locus YJL095W, strain BCK1 (second series), active compounds read low 1 | locus YJL095W, strain BCK1, active compounds read low 1.02 and 0.979 | locus YJL115W, strain asf1, active compounds read low 0.99 | locus YJL129C, strain trk1, active compounds read low 0.995 | locus YJL134W, strain LCB3, active compounds read low 0.997 | locus YJL154C, strain vps35, active compounds read low 0.997 | locus YJL164C, strain tpk1, active compounds read low 1 | locus YJL166W, strain qcr8, active compounds read low 1.01 | locus YJL168C, strain set2, active compounds read low 0.981 | locus YJL187C, strain SWE1 (second series), active compounds read low 0.985 | locus YJL187C, strain SWE1, active compounds read low 1 | locus YJR043C, strain POL32, active compounds read low 1.01
